Mtb MenB inh = inhibitors of Mycobacterium tuberculosis MenB enzyme. MenB enzyme assay, absorbance read-out. inhibition, % (concentration not given with the values). 100,000 tested, 0.43% active. AID 540299; in the data active = inhibition above about 21%, passing the limit was not always enough
Mtb MbtI inh = inhibitors of Mycobacterium tuberculosis siderophore enzyme MbtI | P9WFX0 | purified MbtI enzyme, fluorescence intensity read-out | inhibition, % (test concentration not listed) | 100,000 tested, 0.89% active; in the data active = inhibition mostly above about 56%, no sharp cut-off; inactive = mostly below about 77%
Target sequence (P9WFX0 whole entry, looked up): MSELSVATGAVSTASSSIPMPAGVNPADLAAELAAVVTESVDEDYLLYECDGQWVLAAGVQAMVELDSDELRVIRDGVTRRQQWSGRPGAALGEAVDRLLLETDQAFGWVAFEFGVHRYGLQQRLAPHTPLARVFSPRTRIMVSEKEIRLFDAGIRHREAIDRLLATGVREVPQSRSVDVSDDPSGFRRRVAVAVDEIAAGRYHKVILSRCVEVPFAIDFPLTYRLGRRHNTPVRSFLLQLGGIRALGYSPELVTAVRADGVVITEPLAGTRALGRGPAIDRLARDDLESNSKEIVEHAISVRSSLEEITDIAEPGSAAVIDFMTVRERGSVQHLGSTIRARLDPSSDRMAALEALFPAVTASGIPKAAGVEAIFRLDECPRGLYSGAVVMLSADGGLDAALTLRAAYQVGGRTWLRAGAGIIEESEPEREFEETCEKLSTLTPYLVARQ
Polio RdRp inh = poliovirus RNA polymerase inhibition; P03300; poliovirus polymerase elongation, fluorescence polarization; active compounds read low; % elongation, % (compound at 16.7 µg/mL); 150,000 tested, 0.66% active; in the data active = % elongation below about 90%
AID504770 = growth inhibitors of E. coli YBA685 in a screen for V. cholerae RctB (chromosome II replication) inhibitors | E. coli YBA685 rctB-dependent plasmid, OD600 growth, 3 h; active compounds read low | z-score (concentration not given with the values) | 130,000 tested, 0.27% active | AID 504770; in the data active = z-score below about -2, passing the limit was not always enough
Of the large screens only hits and unclear results are named; the others gave an inactive call; ! = repeats disagree. Only some compounds are listed: those with a hit (about 1.4% of all), similar ones and a draw of the others.

CSc1ncc(/C=C2/C(=O)NC(=O)N(C3CCCCC3)C2=O)cn1	Mtb MbtI inh 71.0
CCN(CC)S(=O)(=O)c1ccc(Cl)c(C(=O)Oc2ccc(C)c(C)c2)c1	Polio RdRp inh 45
COc1ccc(-c2cn3c(n2)sc2cc(C(=O)NCCCN4CCCCCC4)ccc23)cc1	none (no result: Mtb MenB inh, Mtb MbtI inh, AID504770)
COc1ccc(C(=O)n2c3c(c(=O)n2-c2ccccc2)Cc2ccc(OC)cc2O3)cc1	Mtb MenB inh 54
COc1ccc(N2C(=O)C=CC2=O)cc1OC	Mtb MbtI inh 94 (no result: Mtb MenB inh)
OC1(c2ccccc2)CN2CCC1CC2 (configuration not stated)	none
CCOC(=O)[C@@H]1Nc2ccc(C(=O)O)cc2[C@@H]2C=CC[C@H]12	Polio RdRp inh 68
CCn1cc(C(=O)O)c(=O)c2cnc(N3CCN(C(=S)NCc4ccccc4)CC3)nc21	AID504770 -3.4
N#Cc1ccc(Cl)cc1NC(=O)CSc1nnc(-c2c[nH]c3ccccc23)n1CC1CCCO1 (configuration not stated)	none
Clc1ccc(NCCC2=CCCCC2)nn1	Mtb MenB inh 34
O=C(Oc1cccc2cccnc12)c1cccc(F)c1	none (no result: Mtb MenB inh, Polio RdRp inh)
CCOC(=O)C1CCN(c2nc3ccccc3o2)CC1	none (no result: Mtb MenB inh, Polio RdRp inh)
CN(C)c1ccc(NC(=O)CSc2nc(N)cc(=O)[nH]2)cc1	Mtb MenB inh 28
Cc1ccc(S(=O)(=O)N2CCCCC2)cc1C(=O)O	none (no result: Mtb MenB inh, Mtb MbtI inh, Polio RdRp inh)
O=c1c2ccccc2[se]n1-c1ccccc1	Mtb MbtI inh 103.2 (no result: AID504770)
O=C1N=C(c2ccccc2)S/C1=C\c1cccs1	Mtb MbtI inh 100
Cn1c(=O)[nH]c(=O)c2c1nc1n2CCCN1c1ccccc1	Mtb MenB inh 35.8
O=C1C(Sc2ncn[nH]2)=C/C(=N/S(=O)(=O)c2cccs2)c2ccccc21	Polio RdRp inh 87
Cn1c2c(c(=O)n(C)c1=O)C(c1ccccc1)C(C#N)=C(N)O2 (configuration not stated)	Polio RdRp inh 85 (no result: Mtb MbtI inh)
COC(=O)c1sc(OC)cc1OC(=O)c1cccs1	none (no result: Mtb MenB inh, Mtb MbtI inh, Polio RdRp inh)
CC1=C(C(=O)Nc2ccccc2)C(c2ccncc2)n2ncnc2N1 (configuration not stated)	none
O=C(O)c1cccc(Nc2nc(-c3ccccc3)c3ccccc3n2)c1	none
O=C1C=CC(=O)N1c1ccc2ccccc2c1	Mtb MbtI inh 100
C/C(=N\N)c1cccs1	none
COC(=O)c1ccc(N2CCCC2)c(NS(=O)(=O)c2ccc(C)cc2)c1	none
O/N=C(/Cc1ccc2ccccc2n1)c1ccccc1	none (no result: Mtb MenB inh)
CCOc1ccc(CCNC(=O)c2cnc3sc(N4CCCC4)nn3c2=O)cc1	Polio RdRp inh 5.0 (no result: Mtb MenB inh, Mtb MbtI inh, AID504770)
CC(C)OC(=O)Cn1c(C2CC2)nc2ccccc2c1=O	Mtb MenB inh 31
Cc1nnc(SCc2cccc(C(=O)c3ccccc3)c2)[nH]c1=O	Mtb MbtI inh 55
N/C(=N\N=C1CCCCCC1)SCn1nnc2ccccc2c1=O	Polio RdRp inh 90
N#Cc1cccc(NC(=O)Nc2cccs2)c1	AID504770 -3.1
Cc1ccc(S(=O)(=O)Nc2c(C#N)c3nc4ccccc4nc3n2Cc2ccccc2)cc1	Polio RdRp inh 73.0
O=C1CSC(=Nc2cccc(C(F)(F)F)c2)N1	none
COc1ccccc1CNC(=O)c1cnc(SC)nc1C	none (no result: Mtb MenB inh, Mtb MbtI inh, AID504770)
COC(=O)C1CCCCCC1=O (configuration not stated)	none (no result: Mtb MenB inh)
CC(=O)c1ccc(NC(=O)C2=CC(c3cccs3)=NS(=O)(=O)N2C)cc1	Polio RdRp inh -12 (no result: Mtb MenB inh, Mtb MbtI inh, AID504770)
COc1ccc(NS(=O)(=O)c2ccc3oc(SC)nc3c2)cc1	Mtb MbtI inh 92, Polio RdRp inh 82
O=c1[nH]c(CSc2ccccn2)nc2ccsc12	Mtb MbtI inh 96
O=C1C(NS(=O)(=O)c2ccccc2)=C/C(=N\S(=O)(=O)c2ccc(F)cc2)c2ccccc21	Polio RdRp inh 78
CC(C)N(C)NC(=S)Nc1ccccc1	Mtb MenB inh 40.6
CC12CCC(=O)N1C(C(=O)OCC(=O)c1ccc(F)c(F)c1)CS2 (configuration not stated)	none
Cc1ccc(Cl)cc1NC(=O)Cn1c(=O)c(CNc2ccccc2)cc2cc3c(cc21)OCCO3	none (no result: Mtb MenB inh, Mtb MbtI inh, AID504770)
CN1C(=O)C(=Cc2cccs2)C(=O)N(C)C1=S	none
O=C1c2ccccc2-c2nc3ccccc3nc21	none
Cc1nc2c(c(C)c1CCC(=O)Nc1ccc(OC(F)(F)F)cc1)c(=O)n(C)c(=O)n2C	none
Cc1cccc(N2CCCn3c2nc2c3c(=O)n(C)c(=O)n2C)c1	none
CCOCCCN=C1SCC(CC)N1C(=O)c1ccc(C#N)cc1 (configuration not stated)	Polio RdRp inh 89.0
COc1ccc2[nH]cc(C(=O)CSc3nnc(-c4ccoc4)c(-c4ccoc4)n3)c2c1	Mtb MbtI inh 75.4
O=C1C(Sc2ncn[nH]2)=C/C(=N/S(=O)(=O)c2ccc(F)cc2)c2ccccc21	Polio RdRp inh 88
NC1=NC(=O)C(C(=O)NC2(C(F)(F)F)Oc3cc(Cl)c(Cl)cc3O2)S1 (configuration not stated)	Mtb MbtI inh 92.2
O=c1oc2ccccc2n1CCCOc1ccc2ccccc2c1	none (no result: Mtb MbtI inh)
CCOc1ccc(CN(C)C(=O)c2cc(S(=O)(=O)N3CCOCC3)ccc2C)cc1	none
CCCOc1ccc(/C=C/C(=O)Nc2sc(C)c(C)c2C(=O)OCC)cc1OC	Polio RdRp inh 73.0 (no result: Mtb MenB inh, Mtb MbtI inh, AID504770)
O=C(O)/C=C/C(=O)Nc1ccc(-c2csnn2)cc1	none (no result: Mtb MenB inh, Mtb MbtI inh, Polio RdRp inh)
CCC(C)N1C(=O)/C(=C\c2cnn(-c3ccccc3)c2)C(=O)NC1=S (configuration not stated)	Mtb MbtI inh 80.2
CCN(CC)S(=O)(=O)c1ccc(Cl)c(C(=O)OC)c1	none
Cc1nnc(SCc2ccc(C(=O)c3ccc(F)cc3)cc2)[nH]c1=O	none (no result: Mtb MenB inh, Mtb MbtI inh, Polio RdRp inh)
CCCn1c(=O)n(C)c(=O)c2c(SCC(=O)/C(C#N)=C(\C)N)nc(CC(C)C)nc21	none
COc1ccccc1NC(=O)CSC(=O)c1ccccc1	Mtb MbtI inh 87 (no result: Mtb MenB inh)
O=C(O)C1CSC(c2cccnc2)=N1 (configuration not stated)	none (no result: Mtb MenB inh, Polio RdRp inh)
Nc1nc(CSC2CCS(=O)(=O)C2)nc(NCCc2ccccc2)n1 (configuration not stated)	none
COc1ccc(-c2n[nH]c(=S)n2/N=C/c2ccccc2Br)cc1OC	none
CN1C(=O)C(=C/C=C/c2ccccc2)C(=O)N(C)C1=O	Mtb MbtI inh 82
COc1ccc(CNCCN2CCOCC2)cc1	Mtb MenB inh 28
O=C(NC1CC2CCCC(C1)N2CC(=O)N1CCCc2ccccc21)c1ccccc1 (configuration not stated)	none
COC(=O)c1sc(=S)n(-c2cc(OC)ccc2OC)c1N	none
C=CCn1c(CCCNC(C)=O)nc2ccccc21	none (no result: Mtb MenB inh, Mtb MbtI inh, Polio RdRp inh)
COc1ccc(C2c3c(n(C)c4ccccc34)C(=O)N2CC(=O)NCc2cccs2)cc1 (configuration not stated)	none
CCOC(=O)c1c(NC(=O)c2noc3c2CC(C(C)(C)C)CC3)sc2c1CCCC2 (configuration not stated)	Polio RdRp inh 76 (no result: Mtb MenB inh, Mtb MbtI inh, AID504770)
CC(C)C(=O)Nc1cccc(-c2nc3ccccc3c(=O)o2)c1	AID504770 -3.5
COC(=O)c1nn(-c2ccccc2)c(=O)c2c(N)sc(C)c12	Mtb MbtI inh 76, Polio RdRp inh 73
Oc1ccc(C2(c3ccc(O)cc3)CCCC2)cc1	none (no result: Mtb MenB inh)
Cc1ccc(C(=O)N2CCC(NC(=O)Cc3ccccc3)CC2)cc1	none (no result: Mtb MenB inh, Mtb MbtI inh, Polio RdRp inh)
CC(C)(C)OC(=O)N1CCN(C(=O)OC(C)(C)C)CC1	none
Cc1ccc2occ(CN(C)CCc3ccccn3)c(=O)c2c1	none

Bioassay records: PubChem, ICCB-Longwood Screening Facility, Harvard Medical School
